Whole data set: some 2,000 compounds, median “fractional viability relative to vehicle” near 0.91, cut for the lowest 2% near 0.045. The entries come from a sample that favours the lowest values as a whole.
Test system: TYKNU
Assay: fractional viability relative to vehicle; TYKNU is a high-grade serous ovarian cancer line; higher = less growth inhibition
Conditions: 72 h
How it was run: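 TYKNU control cells or lentiCRISPRv2 knockout derivatives were plated at 500 cells per well in duplicate into drug-stamped 384-well plates holding a ~2100-compound library at 2 or 10 μM. Culture was in RPMI 1640 with 10% FBS at 37 °C in 5% CO2, with 72 h of drug treatment. Viability was measured by Cell Titer Glo luminescence, and the averaged duplicate treatment wells were normalised to duplicate control wells at the same plate position.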

[1] = 2uM, genotype: DNM1L knockout (sgDNM1L #1)
[2] = 2uM, genotype: sgCTRLA1 (non-targeting control)
[3] = 10uM, genotype: DNM1L knockout (sgDNM1L #1)
[4] = 10uM, genotype: sgCTRLA1 (non-targeting control)

Row | SMILES | fractional viability [1] | fractional viability [2] | fractional viability [3] | fractional viability [4]
1 | CCNC(=O)C#Cc1ccc2c(C(=Nc3ccc(CN(C)C)cc3)c3ccccc3)c(O)[nH]c2c1 | 0.122 | 0.0962 | 0.0494 | 0.0319
2 | CN(C)Cc1cccc(N=C(c2ccccc2)c2c(O)[nH]c3cc(C(=O)N(C)C)ccc23)c1 | 1.01 | 0.843 | 0.588 | 0.574
3 | O=C([C@@H](Cc1cccc(C(F)(F)F)c1)NS(=O)(=O)c1cc(F)c2c(c1)CCNC2)N1CCCC1 | 0.927 | 1.04 | 0.863 | 0.888
4 | CC(C)CCNC(=O)[C@H](CC(C)C)NC(=O)[C@H]1O[C@@H]1C(=O)O [Loxistatin Acid (E-64C)] | 0.865 | 0.938 | 0.959 | 0.802
5 | CCCCC(=O)N(Cc1ccc(-c2ccccc2-c2nnn[nH]2)cc1)[C@H](C(=O)O)C(C)C.CCOC(=O)[C@H](C)C[C@@H](Cc1ccc(-c2ccccc2)cc1)NC(=O)CCC(=O)O | 0.864 | 0.941 | 0.769 | 0.732
6 | CN1CCN(S(=O)(=O)c2ccc(-c3cnc(N)c(C(=O)Nc4cccnc4)n3)cc2)CC1 | 0.731 | 1.08 | 0.346 | 0.474
7 | O=C(O)C(Cc1ccccc1[N+](=O)[O-])=NNc1nc(-c2ccc(Cl)c(Cl)c2)cs1 (mixture of isomers) | 0.727 | 0.775 | 0.717 | 0.573
